NTR1 agonist: activates human neurotensin receptor 1. AID 493036. activation, % at 20 µM. P30989. NTR1-U2OS beta-arrestin-GFP spot imaging, agonist mode. actives 0.17% (n = 330,000);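 active means activation at or above 40% of the spot to cytoplasm intensity ratio, with at least 20 cells analyzed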
A3G deaminase: APOBEC3G (human) deaminase inhibition; actives 0.28% (n = 330,000); inhibition, % at 20 µM; AID 493012; recombinant A3G, ssDNA deamination FAM/TAMRA fluorescence;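 active means inhibition of at least 40% at 20 µM, with no more than 30% in the related APOBEC3A deaminase screen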
Target sequence (Q9HC16 whole entry, looked up): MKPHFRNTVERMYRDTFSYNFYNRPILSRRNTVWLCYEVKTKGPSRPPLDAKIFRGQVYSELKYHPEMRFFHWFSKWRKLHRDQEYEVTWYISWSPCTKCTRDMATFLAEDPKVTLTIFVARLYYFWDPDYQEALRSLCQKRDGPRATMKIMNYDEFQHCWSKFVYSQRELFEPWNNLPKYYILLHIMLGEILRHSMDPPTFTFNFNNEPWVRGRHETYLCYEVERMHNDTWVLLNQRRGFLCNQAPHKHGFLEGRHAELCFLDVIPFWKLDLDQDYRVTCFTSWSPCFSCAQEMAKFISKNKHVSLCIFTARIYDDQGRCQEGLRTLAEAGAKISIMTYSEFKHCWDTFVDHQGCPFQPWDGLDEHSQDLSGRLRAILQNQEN
A3A deaminase: human APOBEC3A DNA deaminase inhibition; P31941; recombinant A3A, FAM/TAMRA ssDNA deamination fluorescence; inhibition, % at 20 µM; actives 0.41% (n = 330,000); AID 493011;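 active means at least 40% inhibition at 20 µM here, with at most 30% in a related deaminase screen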
Target sequence (P31941 whole entry, looked up): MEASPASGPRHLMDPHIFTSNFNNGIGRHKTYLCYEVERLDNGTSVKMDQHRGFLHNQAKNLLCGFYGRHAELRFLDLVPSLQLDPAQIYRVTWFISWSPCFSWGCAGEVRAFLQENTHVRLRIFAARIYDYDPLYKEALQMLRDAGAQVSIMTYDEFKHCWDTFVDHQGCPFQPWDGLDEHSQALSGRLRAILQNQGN
AHR activator: human AHR activation; AHR-responsive luciferase reporter cells, luminescence; AID 2796; actives 2.5% (n = 320,000); P35869; activation, % at 5 µM; in the data active means activation above about 47%
A3A conf: confirmation of human APOBEC3A DNA deaminase inhibitors. recombinant A3A, ssDNA deaminase UDG fluorescence assay. shares compounds with A3A deaminase. inhibition, % at 20 µM. actives 63% (n = 1,400). AID 493151;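 active means inhibition reaching a set limit, 80% of the first screen's cutoff, at 20 µM in any replicate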
UDG A3A counter: UDG inhibition in APOBEC3A counter-screen | inhibition, % at 20 µM | shares compounds with A3A deaminase | UDG counterscreen, FAM/TAMRA uracil oligo fluorescence | 1,000 tested, under 10 active; call rule not given here
Large screens that a line does not name were inactive (follow-up assays come after a bar, where shown). In the library only some 3.2% were active in any assay of this set; here they are far more common.

CC(=O)n1cc([C@H]2C=C(C(=O)N3CCN(Cc4ccccc4)CC3)O[C@@H](OCCCCO)C2)c2ccccc21	none
CCCc1cc(C(=O)Nc2ccc(CC)cc2)no1	none
Cc1cc(C(=O)O)ccc1-c1ccc(/C=C2\NC(=O)N(Cc3ccccc3Cl)C2=O)o1	none
COC/C=C/C1=CC2=CC(=O)C(C)(OC(=O)c3cnc4ccccc4n3)C(=O)C2=CO1 (configuration not stated)	A3A deaminase 44.2 | A3A conf 39.1
Cc1cc2cc3c(cc2nc1SCC(=O)N1c2ccccc2CC1C)OCO3 (configuration not stated)	none
NC(=O)C[n+]1cccc(C(=O)Nc2ccccc2)c1	A3A deaminase 76 | A3A conf 78 | UDG A3A counter inactive
CC(=O)OC(COC1C[C@@H]2CC[C@@]1(C)C2(C)C)C[N+]1(C)CCCCC1 (some centres not stated)	A3A deaminase 48.1 | A3A conf 70.4 | UDG A3A counter inactive
CCCn1c(SCC(=O)N2N=C3/C(=C/c4ccc(OC)cc4)CCCC3C2c2ccc(OC)cc2)n[nH]c1=O (configuration not stated)	none
CC[N+](C)(CC)CCC(c1ccccc1)C1CCCCC1 (configuration not stated)	A3A deaminase 48 | A3A conf 67 | UDG A3A counter inactive
O=C(NCCc1ccc(Cl)cc1)c1cc(S(=O)(=O)N2CCCCC2)c[nH]1	none
COc1ccc(NC(=S)NCCCN2CCCC2)cc1	A3A deaminase 40.9 | A3A conf inactive | UDG A3A counter inactive
CC(C)CNC(=O)c1cc(S(=O)(=O)N2CCOCC2)ccc1N1CCCC1	none
O=C(CSc1nnnn1Cc1ccccc1)N1CCN(c2ccccc2)CC1	A3A deaminase 47 | A3A conf inactive
Cn1ncc([N+](=O)[O-])c1C(=O)N/N=C/c1cccc([N+](=O)[O-])c1	none
Cc1cccc(/C=N/n2c(-c3cc(-c4ccccc4)n[nH]3)n[nH]c2=S)c1	none
CCNC(=O)COC(=O)c1cc(-c2ccco2)nc2ccccc12	A3A deaminase 53.4 | A3A conf 33.9 | UDG A3A counter inactive
COc1ccc2ccccc2c1C1CC(=O)N2CN(C3CCCCC3)CSC2=C1C#N (configuration not stated)	none
Cc1cc(C)c2c(=O)n(CC(=O)Nc3ccc(Br)c(C)c3)sc2n1	none (no result: A3G deaminase, A3A deaminase)
CC(C)N(C(=O)[C@H]1CC(CC(=O)NCc2cccc(C(F)(F)F)c2)C(=O)N2CCc3c([nH]c4ccccc34)[C@]12C)C(C)C (some centres not stated)	none
CCn1c(SCC(=O)NC2CCCCC2)nc2ccccc2c1=O	A3A deaminase 63 | A3A conf 51 | UDG A3A counter inactive
Cc1cccc(C(=O)NCC(=O)NC2CCC(C)CC2)c1 (configuration not stated)	none
CC(=O)c1ccc(N2CCN(c3ncccn3)CC2)cc1	none
CCCCCCCn1c2c(c(=N)c3ccccc31)CCC2	A3A deaminase 73.9 | A3A conf 77.8 | UDG A3A counter inactive
O=C(NCCCN1CCCC1=O)C1CCCO1 (configuration not stated)	none
C[N+](C)(C)CCN1C(=O)CSC1=O	A3A deaminase 55.1 | A3A conf 48.2 | UDG A3A counter inactive
Cc1occc1C(=O)Nc1ccc(Br)cc1F	none
Cc1sc(N/N=C/c2cccnc2)nc1-c1ccccc1	none
CC(C)CN(C(=O)CC(C)c1ccccc1)c1c(N)n(Cc2ccccc2)c(=O)[nH]c1=O (configuration not stated)	A3A deaminase 70.4 | A3A conf inactive
Cc1sc2nc(SCC(=O)NCc3cccs3)[nH]c(=O)c2c1C	none
COc1ccc(NS(=O)(=O)c2ccc(S(=O)(=O)N(C)C)cc2)cc1S(N)(=O)=O	A3A deaminase 77 | A3A conf inactive | UDG A3A counter inactive
CCCn1c2c(c(=N)c3c1CCC3)CCCC2	A3A deaminase 91.7 | A3A conf 76.7 | UDG A3A counter inactive
O=C(NC(CCl)c1ccccc1)c1ccc(Cl)cc1 (configuration not stated)	none
COC(=O)c1c(NC(=O)CN2C(=O)c3ccccc3C2=O)sc(Cc2ccc3c(c2)OCO3)c1C	none
COc1ccc(C(=O)NCCCN2CCOCC2)cc1	A3A deaminase 71.6 | A3A conf inactive | UDG A3A counter inactive
Cc1ccc(CN2C(=O)N/C(=C\c3ccc(-c4ccc(C(=O)O)cc4C)o3)C2=O)cc1	A3A deaminase 53 | A3A conf 32 | UDG A3A counter inactive
COc1ccccc1OCC(=O)Nc1nonc1NC(=O)COc1ccccc1OC	none
CCn1c(C)[n+](CCOCC[n+]2c(C)n(CC)c3cc(Cl)c(Cl)cc32)c2cc(Cl)c(Cl)cc21	A3A deaminase 78 | A3A conf 88 | UDG A3A counter inactive
CCN(CC)C(=O)c1c(NC(=O)c2ccccc2)sc(C)c1C	none
COc1cc(/C=N\NC(=O)c2ccc(Cl)cc2)ccc1Oc1ccc([N+](=O)[O-])cn1	A3A deaminase 48 | A3A conf 63 | UDG A3A counter inactive
O=C(O)Cc1sc(N/N=C\c2ccncc2)nc1-c1ccccc1	none
C/C(N)=C(/C#N)C(=O)COC(=O)[C@@H](NC(=O)c1ccccc1Cl)C(C)C	none
COc1ccccc1NC(C)=[N+](C)CCNS(=O)(=O)c1ccc(Cl)cc1	A3A deaminase 56 | A3A conf 79 | UDG A3A counter inactive
O=C(Nc1nnc(-c2ccc(Br)cc2)o1)C1=COCCO1	none
CCCn1c2c(c(=N)c3c1CCC3)CCC2	A3A deaminase 71.1 | A3A conf 75.3 | UDG A3A counter inactive
COc1ccc2nc(NC(=O)Cn3cnc4ccccc4c3=O)sc2c1	A3A deaminase 43 | A3A conf inactive
Cc1cc(C)nc(SCC(=O)N/N=C/c2cc(C)n(-c3ccccc3C)c2C)n1	none
COc1ccc(S(=O)(=O)/N=C2/NC(=O)/C(=C/c3ccco3)S2)cc1	A3A deaminase 46.4 | A3A conf 23.7 | UDG A3A counter inactive
CC[n+]1c(/C=C/N(C)c2ccccc2)n(-c2ccccc2)c2ccc(-c3nc4ccccc4s3)cc21	A3A deaminase 61 | A3A conf 48
CC1(C)Oc2ccc3ccc(=O)oc3c2-c2cnoc21	A3A deaminase 50.6 | A3A conf 72.4 | UDG A3A counter inactive
CCCOc1cccc(C2C(C(=O)c3cc4ccccc4o3)=C(O)C(=O)N2c2cc(C)on2)c1 (configuration not stated)	A3A deaminase 57 | A3A conf inactive | UDG A3A counter inactive
CCC(COC)NCc1cn(-c2ccc(OC)cc2)nc1-c1cccc(F)c1 (configuration not stated)	none
CC1Cc2cc(S(=O)(=O)N3CCC(C(=O)NCc4ccco4)CC3)ccc2N1C(=O)C1CCC1 (configuration not stated)	none
O=C(CSc1nc2ccccc2c(=O)n1-c1ccccc1)NCC1CCCO1 (configuration not stated)	A3A deaminase 50 | A3A conf 71 | UDG A3A counter inactive
Cc1ccc2[nH]c(O)c(N=Nc3nc4ccccc4s3)c2c1	none
